The record followed here is PubChem BioAssay (NCATS).

Each structure is given as a SMILES string. Inconclusive results are not listed. Activity calls are given as the source filed them. Unless noted, calls come from the whole dose curve; as a rule, active = well fitted curve in the direction sought with a large enough effect; inconclusive = small, poorly fitted or top-dose-only effect, or another doubt; inactive = no such curve, though single readings can be large; an effect the other way counts as inactive or inconclusive.

Assay [1] is described as follows: Confirmation and Secondary Assay for Modulators of Hemoglobin Beta Chain Splicing at IVS2 654 locus (AID 910).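 Note: HeLa cells stably carrying EGFP split by mutant beta-globin IVS2-654 intron.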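 Note: potency is the fitted concentration of half-maximal effect; potency of activators that raise GFP signal by restoring correct splicing.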 The method, boiled down: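 HeLa cells stably expressing EGFP interrupted by β-globin IVS2-654 intron, seeded overnight in Opti-MEM/2% FCS, then treated 2 days at 37 °C. Restored splicing read as total peak GFP intensity per well by laser scanning cytometry (488 nm excitation, 500–520 nm emission); 500 nM antisense PNA as control.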

Assay [2] in a line: Confirmation and Secondary Assay for Modulators of Hemoglobin Beta Chain Splicing at IVS2 705 locus (AID 930).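 Note: GFP fluorescence per well restored by corrected splicing of the IVS2-705 intron in EGFP.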 Note: potency is the fitted concentration of half-maximal effect. The essentials:
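Secondary splice-site specificity test uses HeLa expressing CMV-driven EGFP interrupted by IVS2-705; cells were treated 2 days at 37C with 500 nM antisense PNA as positive control.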

The nature of assay [3]: qHTS Assay for Lipid Storage Modulators (AID 1519; calls by dose curve; for activity change, negative = inhibition: % is set by controls: 0 for no effect and ±100 for the full control effect). Particulars: Drosophila S3 cells, BODIPY lipid droplet/cell ratio, laser cytometry, cells loaded with oleic acid; for activity change, negative = inhibition: at 57.5 µM (top of the series). The essentials:
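Cells seeded at 5,000 per well were treated with compounds over a concentration series and loaded with oleic acid (400 uM, as added). Lipid droplet fluorescence (488 nm excitation, 500-530 nm channel) was read by laser-scanning cytometry and normalized to 20 uM Triacsin C.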
A general note: qHTS replaces the single test concentration by a dilution series.

The target in assay [4] is Ubiquitin carboxyl-terminal hydrolase 1 (Homo sapiens) (UniProt O94782). Description: Inhibitors of USP1/UAF1: Pilot qHTS (AID 504865).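 Note: rhodamine fluorescence freed from ubiquitin-rhodamine substrate followed over time; top concentration of the series differs between compounds; % is set by controls: 0 for no effect and ±100 for the full control effect; nearly all actives have a fitted effect of over 35% in size.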 The essentials:
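Enzyme-free wells gave the negative control, while test wells held 1nM USP1/UAF1 preincubated with compound for 15 min at room temperature. Ub-Rho at 150nM final started the reaction, and fluorescence at 480/540 nm was recorded kinetically.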

In assay [5] the target is Luciferin 4-monooxygenase (Photinus pyralis) (UniProt P08659). The experiment in a line: Biochemical firefly luciferase enzyme assay for NPC (AID 624030).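 Note: purified P. pyralis luciferase at 10 nM with luciferin and ATP substrate; 0% = DMSO and -100% = full luciferase inhibition by PTC124 control; nearly all actives have a fitted effect of over 70% in size.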 The method, boiled down: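 Purified P. pyralis luciferase at 10 nM in 50 mM Tris Acetate (final), luminescence read within 5 minutes of enzyme addition to compounds. Activity normalised to PTC124 versus DMSO; concentration-response curves classed by r2, magnitude and activity.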

Assay [6] in a line: qHTS profiling for inhibitors of Plasmodium falciparum proliferation (AID 504749).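 For activity, negative = inhibition: 0% = DMSO vehicle and full inhibition = artemisinin control.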 For all read-outs here: nearly all actives have a fitted effect of over 60% in size. Note: potency is the fitted concentration of half-maximal effect. Particulars: P. falciparum in erythrocytes, SYBR Green DNA, 72 h; for activity, negative = inhibition: at 28.7 µM (top of the series). The method, boiled down:
(§1)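 Each compound contacts P. falciparum-infected red blood cells for 72 h at 37 C; lysis buffer (Tris, EDTA, saponin, Triton X, SYBR Green I) is added and fluorescence measured next morning; values normalized to controls.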

For the next assay, the system named is CP194. The description is as above. To be noted: P. falciparum in erythrocytes, SYBR Green DNA, 72 h; series mostly up to 12.8 µM. The method, boiled down: as §1
For another assay, the system named is CP201. The description is as above. To be noted: P. falciparum in erythrocytes, SYBR Green DNA, 72 h; series mostly up to 12.8 µM. The essentials: as §1
The test system of the next assay is CP262. The assay is described as above. Particulars: P. falciparum in erythrocytes, SYBR Green DNA, 72 h; series mostly up to 12.8 µM. The method, boiled down:
as §1

The next assay relates to CP268. Described as above. To be noted: P. falciparum in erythrocytes, SYBR Green DNA, 72 h; series mostly up to 12.8 µM. The method, boiled down: as §1
Another assay deals with CP269. The description is as above. To be noted: P. falciparum in erythrocytes, SYBR Green DNA, 72 h; series mostly up to 12.8 µM. The method, boiled down:
as §1

The next assay deals with CP286. The assay is described as above. Particulars: P. falciparum in erythrocytes, SYBR Green DNA, 72 h; series mostly up to 12.8 µM. The method, boiled down: as §1
For another assay, the system named is CP305. The assay is described as above. To be noted: P. falciparum in erythrocytes, SYBR Green DNA, 72 h; series mostly up to 12.8 µM. The essentials: as §1
The subject of another assay is DIV30. Described as above. To be noted: P. falciparum in erythrocytes, SYBR Green DNA, 72 h; series mostly up to 12.8 µM. The method, boiled down: as §1
Another assay deals with FAB9. The description is as above. Particulars: P. falciparum in erythrocytes, SYBR Green DNA, 72 h; series mostly up to 12.8 µM. The method, boiled down: as §1
In the next assay the test system is JCK. The assay is described as above. Particulars: P. falciparum in erythrocytes, SYBR Green DNA, 72 h; series mostly up to 12.8 µM. The method, boiled down:
as §1

A further assay deals with PC49. Described as above. To be noted: P. falciparum in erythrocytes, SYBR Green DNA, 72 h; series mostly up to 12.8 µM. The essentials: as §1
Assay [7] addresses Cytochrome P450 3A4 (Homo sapiens) (UniProt P08684). The experiment in a line: qHTS Assay for Inhibitors and Substrates of Cytochrome P450 3A4 (AID 884). Note: % is set by controls: 0 for no effect and ±100 for the full control effect; nearly all actives have a fitted effect of over 50% in size. The essentials:
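Luminescent readout of luciferin produced by CYP3A4 (20 nM) dealkylation of Luciferin-PPXE, 25 uM (its KM). NADPH-driven reaction ran 60 min at RT after 10 min compound preincubation; data scaled to 57 uM ketoconazole as 100% inhibition.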

In assay [8] the target is DNA dC->dU-editing enzyme APOBEC-3G (Homo sapiens) (UniProt Q9HC16). Description: qHTS for inhibitors of Vif-A3G interactions: Validation (AID 588379). Note: 0% is about no effect. The essentials: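 Yellow fluorescence (Ex 488, Em 500-530) of Vif-coexpressing HeLa A3G-eYFP cells, scanned by Acumen cytometer, reports blocked A3G degradation. Cells plated at 700/well overnight at 37 deg C before compound addition, then a further overnight compound incubation at 37 deg C.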

[9] abbreviates: measured here: cell count channel max response.
The mark [10] stands for this setting: measured here: lipid channel max response.

Chain of Cytochrome P450 3A4 (Homo sapiens) (P08684 whole entry, looked up): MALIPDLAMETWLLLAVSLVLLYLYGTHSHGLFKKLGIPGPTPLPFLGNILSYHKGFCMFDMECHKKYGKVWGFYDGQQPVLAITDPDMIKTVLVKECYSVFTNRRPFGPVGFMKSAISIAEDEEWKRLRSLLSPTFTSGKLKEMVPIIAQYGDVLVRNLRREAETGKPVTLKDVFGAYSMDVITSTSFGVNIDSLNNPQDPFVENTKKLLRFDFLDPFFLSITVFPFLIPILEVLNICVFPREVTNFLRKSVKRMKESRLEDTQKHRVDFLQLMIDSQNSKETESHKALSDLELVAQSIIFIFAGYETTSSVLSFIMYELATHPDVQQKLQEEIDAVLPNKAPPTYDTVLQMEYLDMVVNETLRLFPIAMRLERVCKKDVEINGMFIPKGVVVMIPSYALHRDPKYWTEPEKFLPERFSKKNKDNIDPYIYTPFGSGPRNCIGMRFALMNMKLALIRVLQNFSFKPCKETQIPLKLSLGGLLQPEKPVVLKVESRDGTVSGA
Chain of Luciferin 4-monooxygenase (Photinus pyralis) (P08659 whole entry, looked up): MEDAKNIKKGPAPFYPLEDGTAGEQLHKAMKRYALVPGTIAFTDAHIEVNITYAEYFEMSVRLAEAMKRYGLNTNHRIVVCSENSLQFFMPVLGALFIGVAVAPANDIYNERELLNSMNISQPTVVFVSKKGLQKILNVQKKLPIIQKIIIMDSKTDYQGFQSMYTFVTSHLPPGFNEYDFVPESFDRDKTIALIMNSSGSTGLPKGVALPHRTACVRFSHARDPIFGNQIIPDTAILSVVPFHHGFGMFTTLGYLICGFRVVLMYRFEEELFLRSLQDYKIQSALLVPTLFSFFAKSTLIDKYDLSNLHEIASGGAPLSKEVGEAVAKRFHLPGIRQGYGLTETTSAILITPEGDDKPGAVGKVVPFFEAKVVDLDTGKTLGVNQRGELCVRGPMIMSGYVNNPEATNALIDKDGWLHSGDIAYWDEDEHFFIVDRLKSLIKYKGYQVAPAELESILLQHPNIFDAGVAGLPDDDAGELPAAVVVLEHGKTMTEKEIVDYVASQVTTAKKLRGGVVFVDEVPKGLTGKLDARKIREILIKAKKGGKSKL
Chain of Ubiquitin carboxyl-terminal hydrolase 1 (Homo sapiens) (O94782 whole entry, looked up): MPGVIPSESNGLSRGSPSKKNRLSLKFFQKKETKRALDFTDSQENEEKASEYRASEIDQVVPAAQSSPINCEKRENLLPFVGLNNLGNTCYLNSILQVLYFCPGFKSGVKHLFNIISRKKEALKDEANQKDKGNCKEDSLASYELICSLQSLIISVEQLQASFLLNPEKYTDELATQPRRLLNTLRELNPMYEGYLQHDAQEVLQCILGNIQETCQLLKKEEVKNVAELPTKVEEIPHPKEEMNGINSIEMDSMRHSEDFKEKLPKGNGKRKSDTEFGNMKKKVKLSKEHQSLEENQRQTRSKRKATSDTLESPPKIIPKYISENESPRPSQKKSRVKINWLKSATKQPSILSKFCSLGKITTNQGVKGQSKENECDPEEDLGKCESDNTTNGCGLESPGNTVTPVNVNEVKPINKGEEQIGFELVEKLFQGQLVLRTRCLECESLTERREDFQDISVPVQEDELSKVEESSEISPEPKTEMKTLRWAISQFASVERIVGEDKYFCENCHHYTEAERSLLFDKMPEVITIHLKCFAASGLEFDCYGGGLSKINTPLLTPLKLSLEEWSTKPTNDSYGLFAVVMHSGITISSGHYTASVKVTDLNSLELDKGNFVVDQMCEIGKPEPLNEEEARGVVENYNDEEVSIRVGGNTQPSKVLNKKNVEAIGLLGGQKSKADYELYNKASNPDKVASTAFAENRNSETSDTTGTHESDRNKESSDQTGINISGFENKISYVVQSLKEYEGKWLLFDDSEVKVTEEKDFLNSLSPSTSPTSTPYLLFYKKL
Chain of DNA dC->dU-editing enzyme APOBEC-3G (Homo sapiens) (Q9HC16 whole entry, looked up): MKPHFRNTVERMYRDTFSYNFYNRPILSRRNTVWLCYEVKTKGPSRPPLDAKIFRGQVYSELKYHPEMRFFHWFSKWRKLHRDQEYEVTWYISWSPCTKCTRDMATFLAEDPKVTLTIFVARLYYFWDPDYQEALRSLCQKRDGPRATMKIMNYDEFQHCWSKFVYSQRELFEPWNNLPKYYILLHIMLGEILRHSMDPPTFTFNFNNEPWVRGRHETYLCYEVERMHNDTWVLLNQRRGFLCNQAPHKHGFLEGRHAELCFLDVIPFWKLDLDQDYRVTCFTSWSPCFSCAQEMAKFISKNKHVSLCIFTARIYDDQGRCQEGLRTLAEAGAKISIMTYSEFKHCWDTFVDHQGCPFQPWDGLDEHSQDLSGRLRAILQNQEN

As for `CC1(C)OC2CC(=O)OC[C@@]23C1CC(=O)[C@]1(C)C3CC[C@@]2(C)C(c3ccoc3)OC(=O)C3O[C@@]321` (stereo not given in full), the Potency entry (in assay [1]; in assay [2]; in assay [4]; in assay [5]; in the assay on CP194; in the assay on CP201) was “inactive” each time. For the same molecule, the Potency entry with CP262, in the assay on CP268, in the assay on CP269, with CP286, in the assay with CP305 and in the assay with DIV30 was “inactive” throughout. Besides, the Potency entry in the assay on FAB9, in the assay on JCK and with PC49 was “inactive” in each case. Besides, in [3], the activity change, negative = inhibition is 7.05% (inactive). The max response in [3] (setting [9]) stood at 20.2%; in assay [3] (setting [10]), 29.2%. The activity, negative = inhibition in assay [6] (parasite line A) was -0.282% (inactive); in assay [6] (parasite line B) it was 13.3% (inactive).
Turning to `COC1OC(CO)C(OC2OC(C(=O)O)C(OC3OC(COS(=O)(=O)O)C(OC4OC(C(=O)O)C(OC5OC(CO)C(OC6OC(C(=O)O)C(OC7OC(COS(=O)(=O)O)C(OC8OC(C(=O)O)=C[C@H](O)C8OS(=O)(=O)O)C(O)C7NC(C)=O)[C@@H](O)C6O)C(O)C5NC(C)=O)[C@@H](O)C4O)C(O)C3NC(C)=O)[C@@H](O)C2O)C(O)C1NC(C)=O` (stereo not given in full), the Potency entry (in [7]; in assay [1]; in assay [2]; in assay [4]; in assay [5]; in the assay with CP194) was “inactive” throughout. Further, the Potency result in the assay on CP201, in the assay with CP262, in the assay with CP268, with CP269 and in the assay with CP305 was “inactive” in each case. In assay [3], the activity change, negative = inhibition is 0.455% (inactive). The max response was -2.95% in assay [3] (setting [9]) and -0.316% in assay [3] (setting [10]).
For `COC(=O)N/N=C/C1=C[N+](=O)c2ccccc2[N+]1=O`, the Potency entry (in [7]; in assay [1]; in [2]; in assay [4]; in assay [5]; in the assay on CP194) was “inactive” each time. Further, the Potency entry in the assay on CP201, with CP262, in the assay with CP268, in the assay on CP269, with CP286 and with CP305 was “inactive” throughout. The Potency entry with DIV30, with FAB9, with JCK and in the assay on PC49 was “inactive” in each case. For the same molecule, the activity change, negative = inhibition in [3] was 12.7% (inactive). Besides, the max response in assay [3] (setting [9]) came out at 5.74%; in assay [3] (setting [10]), 17.7%. The activity, negative = inhibition was -2.61% (inactive) in assay [6] (parasite line A) and -4.8% (inactive) in assay [6] (parasite line B).
For `COc1ccc(CC(N)C(=O)NC2C(CO)OC(n3cnc4c(N(C)C)ncnc43)C2O)cc1` (stereo not given), the Potency entry in [1], in assay [2], in assay [4] and in assay [5] was “inactive” in each case. The activity change, negative = inhibition in [3] is -15.4% (inactive). For the same molecule, the max response in assay [3] (setting [9]) worked out at 18.9%; in assay [3] (setting [10]), 1.24%. Moreover, the Potency in assay [6] (parasite line A) is 0.794 µM (active); in assay [6] (parasite line B) it was 1 µM (active); with CP194, 1.07 µM (active); in the assay with CP201, 1.51 µM (active); in the assay on CP262 it was 0.675 µM (active); in the assay on CP268, 1.51 µM (active). In addition, the Potency is 0.757 µM (active) in the assay on CP269; 0.891 µM (active) with CP286; 1.2 µM (active) in the assay with CP305; 0.849 µM (active) with DIV30; 1.78 µM (active) in the assay with FAB9; 3.55 µM (active) in the assay with JCK. Moreover, in the assay with PC49, the Potency is 2 µM (active).
In the case of `OCC1OC(n2cnc3c(=S)nc[nH]c32)C(O)C1O` (stereo not given), the Potency entry (in assay [7]; in assay [4]; in assay [5]; in the assay with CP194; with CP201; with CP262) was “inactive” each time. For the same molecule, the Potency result in the assay with CP268, in the assay with CP269, in the assay with CP286, in the assay on CP305, in the assay with DIV30 and in the assay on FAB9 was “inactive” in each case. The Potency entry in the assay on JCK and in the assay on PC49 was “inactive” in each case. Also, the figures for the Potency in [1] and in assay [2] were 3.16 µM (active) and 3.98 µM (active), respectively. The activity change, negative = inhibition in assay [3] is 0.292% (inactive). In addition, the figures for the max response in assay [3] (setting [9]) and in assay [3] (setting [10]) were -3.48% and -0.429%, respectively. Further, the activity, negative = inhibition in [6] (parasite line A) was -27.9% (inactive).
In the case of `CC(C)[C@H]1CC[C@@H](C)C[C@H]1O`, the activity change, negative = inhibition in [3] was -5.33% (inactive). The max response is -11.9% in assay [3] (setting [9]) and -15.2% in assay [3] (setting [10]). Also, in assay [4], the Potency entry is “inactive”. In addition, in [8], the molecule was called inactive.
